Laboratory results from PMC5515408, “Sequence-specific DNA binding by MYC/MAX to low-affinity non-E-box motifs”.
In all, about 4,500 sequences were measured (“log2 normalized fluorescence”: median about -0.34, highest 2% from about 3.3 on). This is one part of a sample in which the highest values are shown more often than they occur.

Target: MAX:MAX (p21) (human, UniProt P61244-2 1-151)
Assay: protein-binding microarray (anti-MAX antibody); PBM: 15 mM Tris-HCl pH 7.5, 100 mM KCl, 0.075% NP40, 7.5 mM beta-mercaptoethanol, 375 ng/ul BSA, 8 ng/ul poly(dA-dT):(dA-dT), 550 ng complex, 60 min, room tempe; high values mean tight binding
Details: protein: recombinant; tags: 6xHis; chain copies: 2; label: 3' end of printed strand (linker) attached to glass slide; dsDNA, one strand shown
How it was run: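 A custom Agilent glass array held ~5000 unique 12-nt sequences in triplicate spots, made double-stranded by primer extension. His-tagged human MYC:MAX or MAX:MAX dimers (550 ng, produced in E. coli) were applied for 60 min at room temperature in Tris-KCl buffer, pH 7.5, with NP40, BSA and poly(dA-dT) competitor. Anti-MAX and secondary antibodies detected bound protein, with scanning at 543 nm, and binding is given as log2 normalized fluorescence.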

Chain of MAX:MAX (p21) (P61244 other isoform, or with tags, fused parts or gaps): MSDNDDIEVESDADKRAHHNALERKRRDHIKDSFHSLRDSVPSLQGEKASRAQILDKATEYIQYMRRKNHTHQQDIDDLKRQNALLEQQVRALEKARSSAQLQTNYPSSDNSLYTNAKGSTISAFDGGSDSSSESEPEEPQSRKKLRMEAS

Going from “CCGGCTTACACGTGGAATTAATAGCTAAGATTACTATATCGACG” to “CCGGCCGACACGTGGAATTAATAGCTAAGATTACTATATCGACG”, the binding signal falls from 3.37 log2 normalized fluorescence to 3.32 log2 normalized fluorescence.

First: CCGGCCGACACGTCGTATTAATAGCTAAGATTACTATATCGACG
Second: CCGGCTAACACGTGGAATTAATAGCTAAGATTACTATATCGACG
The binding signal of the first is lower: 2.07 log2 normalized fluorescence for the first, 3.35 log2 normalized fluorescence for the second.

Going from “CCGGCTAACACGTCGTATTAATAGCTAAGATTACTATATCGACG” to “CCGGCTTACATGTGGAATTAATAGCTAAGATTACTATATCGACG”, the binding signal rises from 2.38 log2 normalized fluorescence to 3.25 log2 normalized fluorescence.

First: CCGGCTGACACGTGGAATTAATAGCTAAGATTACTATATCGACG
Second: CCGGCTTACACGTGGGATTAATAGCTAAGATTACTATATCGACG
The binding signal of the first is higher: 3.16 log2 normalized fluorescence for the first, 3.12 log2 normalized fluorescence for the second.

First: CCGGCTAACACGTAGTATTAATAGCTAAGATTACTATATCGACG
Second: CCGGCTGAAGACGGGTATTAATAGCTAAGATTACTATATCGACG
The binding signal of the first is higher: 1.92 log2 normalized fluorescence for the first, -0.654 log2 normalized fluorescence for the second.

First: CCGGCTGACCCGTGGTATTAATAGCTAAGATTACTATATCGACG
Second: CCGGCTGAGCAGGAGTATTAATAGCTAAGATTACTATATCGACG
The binding signal of the first is higher: 2.38 log2 normalized fluorescence for the first, -0.201 log2 normalized fluorescence for the second.

First: CCGGCAGACACGATGTATTAATAGCTAAGATTACTATATCGACG
Second: CCGGCTGAGATCACGTATTAATAGCTAAGATTACTATATCGACG
The binding signal of the first is higher: 3.02 log2 normalized fluorescence for the first, 0.425 log2 normalized fluorescence for the second.

First: CCGGCTGAGGGTTCGTATTAATAGCTAAGATTACTATATCGACG
Second: CCGGCTGAACCCTCGTATTAATAGCTAAGATTACTATATCGACG
The binding signal of the first is lower: -0.732 log2 normalized fluorescence for the first, 0.0153 log2 normalized fluorescence for the second.

First: CCGGCTGAAGCGGGGTATTAATAGCTAAGATTACTATATCGACG
Second: CCGGCTGATTCGATGTATTAATAGCTAAGATTACTATATCGACG
The binding signal of the first is higher: 0.358 log2 normalized fluorescence for the first, -0.732 log2 normalized fluorescence for the second.

Going from “CCGGCTGACGGGCGGTATTAATAGCTAAGATTACTATATCGACG” to “CCGGCTGCCACGTGTTATTAATAGCTAAGATTACTATATCGACG”, the binding signal rises from -0.202 log2 normalized fluorescence to 3.28 log2 normalized fluorescence.

Going from “CCGGCTGCCACGTGATATTAATAGCTAAGATTACTATATCGACG” to “CCGGCTGCCACGACGTATTAATAGCTAAGATTACTATATCGACG”, the binding signal falls from 3.13 log2 normalized fluorescence to 1.79 log2 normalized fluorescence.

Compared with “CCGGCTGTCACGTGGAATTAATAGCTAAGATTACTATATCGACG”, “CCGGCTGCCACGTGGAATTAATAGCTAAGATTACTATATCGACG” is higher in binding signal: 3.19 log2 normalized fluorescence for the first, 3.31 log2 normalized fluorescence for the second.

First: CCGGCTGCCACGTGCGATTAATAGCTAAGATTACTATATCGACG
Second: CCGGCTGCCACGCGGAATTAATAGCTAAGATTACTATATCGACG
The binding signal of the first is higher: 3.47 log2 normalized fluorescence for the first, 3.15 log2 normalized fluorescence for the second.

Compared with “CCGGCTGCCACGAGGAATTAATAGCTAAGATTACTATATCGACG”, “CCGGCTGCCACGTGCTTTTAATAGCTAAGATTACTATATCGACG” is lower in binding signal: 3.34 log2 normalized fluorescence for the first, 3.14 log2 normalized fluorescence for the second.

Compared with “CCGGCTAACACGAGGTATTAATAGCTAAGATTACTATATCGACG”, “CCGGCAGACACGAGGTTTTAATAGCTAAGATTACTATATCGACG” is lower in binding signal: 3.28 log2 normalized fluorescence for the first, 3.03 log2 normalized fluorescence for the second.

First: CCGGCGGACACGCGGTATTAATAGCTAAGATTACTATATCGACG
Second: CCGGCGGACACGAGGTATTAATAGCTAAGATTACTATATCGACG
The binding signal of the first is lower: 3.26 log2 normalized fluorescence for the first, 3.32 log2 normalized fluorescence for the second.

First: CCGGCTGACACGAGGTATTAATAGCTAAGATTACTATATCGACG
Second: CCGGCAGACACGAGGTATTAATAGCTAAGATTACTATATCGACG
The binding signal of the first is lower: 3.08 log2 normalized fluorescence for the first, 3.44 log2 normalized fluorescence for the second.

Compared with “CCGGCTGACCCAAGGTATTAATAGCTAAGATTACTATATCGACG”, “CCGGCTGACATGTGGCCTTAATAGCTAAGATTACTATATCGACG” is higher in binding signal: -0.0673 log2 normalized fluorescence for the first, 2.99 log2 normalized fluorescence for the second.

Compared with “CCGGCTGAGTCACTGTATTAATAGCTAAGATTACTATATCGACG”, “CCGGCTGATTGCGAGTATTAATAGCTAAGATTACTATATCGACG” is lower in binding signal: -0.498 log2 normalized fluorescence for the first, -0.512 log2 normalized fluorescence for the second.

Compared with “CCGGCCGACACGTGCTTTTAATAGCTAAGATTACTATATCGACG”, “CCGGCTGACACGTGTGCTTAATAGCTAAGATTACTATATCGACG” is higher in binding signal: 3.21 log2 normalized fluorescence for the first, 3.4 log2 normalized fluorescence for the second.

“CCGGCTGACACGTGCCCTTAATAGCTAAGATTACTATATCGACG” and “CCGGCTGACACGTGCGCTTAATAGCTAAGATTACTATATCGACG” are the same in binding signal: 3.16 log2 normalized fluorescence for the first, 3.16 log2 normalized fluorescence for the second.

First: CCGGCTGACACGTGGCTTTAATAGCTAAGATTACTATATCGACG
Second: CCGGCTGACACGTGCTTTTAATAGCTAAGATTACTATATCGACG
The binding signal of the first is lower: 3.04 log2 normalized fluorescence for the first, 3.34 log2 normalized fluorescence for the second.

First: CCGGCTAACACGTGCTTTTAATAGCTAAGATTACTATATCGACG
Second: CCGGCTGACACGTAGCTTTAATAGCTAAGATTACTATATCGACG
The binding signal of the first is higher: 3.33 log2 normalized fluorescence for the first, 1.51 log2 normalized fluorescence for the second.

Going from “CCGGCTGACACGTGCCTTTAATAGCTAAGATTACTATATCGACG” to “CCGGCTGAGACGTGGGATTAATAGCTAAGATTACTATATCGACG”, the binding signal falls from 3.18 log2 normalized fluorescence to 0.979 log2 normalized fluorescence.

Compared with “CCGGCTGAATGTCTGTATTAATAGCTAAGATTACTATATCGACG”, “CCGGCTGATGCAGCGTATTAATAGCTAAGATTACTATATCGACG” is lower in binding signal: 0.29 log2 normalized fluorescence for the first, -0.0989 log2 normalized fluorescence for the second.

Compared with “CCGGCTGGCACCTGGTATTAATAGCTAAGATTACTATATCGACG”, “CCGGCTGACTAATGGTATTAATAGCTAAGATTACTATATCGACG” is lower in binding signal: 1.88 log2 normalized fluorescence for the first, -0.355 log2 normalized fluorescence for the second.
